Test results published in PubChem BioAssay AID1159580 (chemical genetic matrix, 2015).
Screen size: about 5,500 compounds; about 2,000 (36%) were called active. About 18% were inconclusive and are not listed. Cut-off read from the data, not from the text of the source: active = normalized growth mostly below about 0.91 (no sharp cut-off); inconclusive = no clear call, values can overlap the other calls; inactive = mostly above about 0.92. The list shows a part of the results.

Test: chemical genetic growth profiling, strain panel (AID 1159580);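 note: tested at 20 µM; growth read once vehicle control cultures reached saturation at 30 °C; 1 = growth at the plate median or of vehicle wells; lower values mean less growth of the strain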
Details: growth OD

Measured: normalized growth

COc1ccc2oc3ccccc3c(=O)c2c1
active: S. cerevisiae deletion strains, locus YJL187C, strain SWE1, active compounds read low 0.834 | S. cerevisiae deletion strains, locus YKL085W, strain MDH1 (second series), active compounds read low 0.914 | S. cerevisiae deletion strains, locus YKL085W, strain MDH1, active compounds read low 0.914 | S. cerevisiae deletion strains, locus YKL160W, strain elf1, active compounds read low 0.823 | S. cerevisiae deletion strains, locus YKR001C, strain vps1, active compounds read low 0.526 | S. cerevisiae deletion strains, locus YLL001W, strain dnm1, active compounds read low 0.875 | S. cerevisiae deletion strains, locus YLL026W, active compounds read low 0.879 | S. cerevisiae deletion strains, locus YLR027C, strain aat2, active compounds read low 0.855 | S. cerevisiae deletion strains, locus YLR039C, strain RIC1, active compounds read low 0.486 | S. cerevisiae deletion strains, locus YLR058C, strain SHM2, active compounds read low 0.861 | S. cerevisiae deletion strains, locus YLR102C, strain apc9, active compounds read low 0.907 | S. cerevisiae deletion strains, locus YLR221C, strain rsa3, active compounds read low 0.821 | S. cerevisiae deletion strains, locus YLR258W, strain gsy2, active compounds read low 0.871 | S. cerevisiae deletion strains, locus YLR262C, strain YPT6 (second series), active compounds read low 0.597 | S. cerevisiae deletion strains, locus YLR262C, strain YPT6, active compounds read low 0.577 | S. cerevisiae deletion strains, locus YLR268W, strain sec22, active compounds read low 0.84 | S. cerevisiae deletion strains, locus YLR320W, strain mms22, active compounds read low 0.464 | S. cerevisiae deletion strains, locus YLR330W, strain CHS5, active compounds read low 0.854 | S. cerevisiae deletion strains, locus YLR371W, strain rom2, active compounds read low 0.7 | S. cerevisiae deletion strains, locus YLR384C, strain iki3, active compounds read low 0.912 | S. cerevisiae deletion strains, locus YLR418C, strain cdc73, active compounds read low 0.659 | S. cerevisiae deletion strains, locus YML016C, strain PPZ1, active compounds read low 0.881 | S. cerevisiae deletion strains, locus YML032C, strain rad52, active compounds read low 0.755 | S. cerevisiae deletion strains, locus YML120C, strain ndi1, active compounds read low 0.742 | S. cerevisiae deletion strains, locus YML124C, strain tub3, active compounds read low 0.902 | S. cerevisiae deletion strains, locus YMR058W, strain fet3, active compounds read low 0.86 | S. cerevisiae deletion strains, locus YMR078C, strain ctf18, active compounds read low 0.852 | S. cerevisiae deletion strains, locus YMR125W, strain sto1, active compounds read low 0.713 | S. cerevisiae deletion strains, locus YMR205C, strain PFK2, active compounds read low 0.78 | S. cerevisiae deletion strains, locus YMR223W, strain ubp8, active compounds read low 0.84 | S. cerevisiae deletion strains, locus YMR231W, strain pep5, active compounds read low 0.915 | S. cerevisiae deletion strains, locus YNL071W, strain lat1, active compounds read low 0.421 | S. cerevisiae deletion strains, locus YNL128W, strain TEP1, active compounds read low 0.815 | S. cerevisiae deletion strains, locus YNL233W, strain BNI4, active compounds read low 0.81 | S. cerevisiae deletion strains, locus YNL248C, strain rpa49, active compounds read low 0.397 | S. cerevisiae deletion strains, locus YNL250W, strain rad50, active compounds read low 0.866 | S. cerevisiae deletion strains, locus YNL271C, strain bni1, active compounds read low 0.874 | S. cerevisiae deletion strains, locus YNL298W, strain CLA4, active compounds read low 0.869 | S. cerevisiae deletion strains, locus YNL307C, strain MCK1, active compounds read low 0.569 | S. cerevisiae deletion strains, locus YNR052C, strain pop2, active compounds read low 0.874 | S. cerevisiae deletion strains, locus YOL147C, strain pex11, active compounds read low 0.906 | S. cerevisiae deletion strains, locus YOR001W, strain rrp6, active compounds read low 0.825 | S. cerevisiae deletion strains, locus YOR061W, strain CKA2, active compounds read low 0.886 | S. cerevisiae deletion strains, locus YOR069W, strain VPS5, active compounds read low 0.918 | S. cerevisiae deletion strains, locus YOR070C, strain gyp1, active compounds read low 0.859 | S. cerevisiae deletion strains, locus YOR083W, strain WHI5, active compounds read low 0.789 | S. cerevisiae deletion strains, locus YOR106W, strain vam3, active compounds read low 0.817 | S. cerevisiae deletion strains, locus YOR144C, strain elg1, active compounds read low 0.904 | S. cerevisiae deletion strains, locus YOR184W, strain ser1, active compounds read low 0.771 | S. cerevisiae deletion strains, locus YOR270C, strain vph1, active compounds read low 0.528 | S. cerevisiae deletion strains, locus YOR290C, strain snf2, active compounds read low 0.686 | S. cerevisiae deletion strains, locus YOR316C, strain cot1, active compounds read low 0.903 | S. cerevisiae deletion strains, locus YPL051W, strain arl3, active compounds read low 0.772 | S. cerevisiae deletion strains, locus YPL078C, strain atp4, active compounds read low 0.773 | S. cerevisiae deletion strains, locus YPL106C, strain sse1, active compounds read low 0.78 | S. cerevisiae deletion strains, locus YPL241C, strain CIN2, active compounds read low 0.917 | S. cerevisiae deletion strains, locus YPR119W, strain clb2, active compounds read low 0.907 | S. cerevisiae deletion strains, locus YPR141C, strain kar3, active compounds read low 0.882 | S. cerevisiae deletion strains, locus YPR163C, strain tif3, active compounds read low 0.756 | S. cerevisiae deletion strains, strain wtn01, active compounds read low 0.87 | S. cerevisiae strains, strain wild type, active compounds read low 0.874
inactive: S. cerevisiae deletion strains, locus YJR043C, strain POL32, active compounds read low 0.932 | S. cerevisiae deletion strains, locus YJR075W, strain HOC1, active compounds read low 0.885 | S. cerevisiae deletion strains, locus YKL009W, strain mrt4, active compounds read low 0.886 | S. cerevisiae deletion strains, locus YKL068W, active compounds read low 0.949 | S. cerevisiae deletion strains, locus YKL190W, strain CNB1, active compounds read low 0.922 | S. cerevisiae deletion strains, locus YKR026C, strain gcn3, active compounds read low 0.927 | S. cerevisiae deletion strains, locus YKR091W, strain srl3, active compounds read low 0.945 | S. cerevisiae deletion strains, locus YLL041C, strain sdh2, active compounds read low 0.937 | S. cerevisiae deletion strains, locus YLR342W, strain FKS1 (second series), active compounds read low 0.945 | S. cerevisiae deletion strains, locus YLR342W, strain FKS1, active compounds read low 0.952 | S. cerevisiae deletion strains, locus YLR357W, strain rsc2, active compounds read low 1.09 | S. cerevisiae deletion strains, locus YLR370C, strain arc18, active compounds read low 0.946 | S. cerevisiae deletion strains, locus YMR129W, active compounds read low 0.95 | S. cerevisiae deletion strains, locus YMR307W, strain GAS1, active compounds read low 0.845 | S. cerevisiae deletion strains, locus YNL067W, strain RPL9B, active compounds read low 0.874 | S. cerevisiae deletion strains, locus YNL209W, strain ssb2, active compounds read low 0.934 | S. cerevisiae deletion strains, locus YNL322C, strain KRE1 (second series), active compounds read low 0.992 | S. cerevisiae deletion strains, locus YNR049C, strain mso1, active compounds read low 0.947 | S. cerevisiae deletion strains, locus YOL012C, strain htz1 0.651 | S. cerevisiae deletion strains, locus YOR080W, strain dia2, active compounds read low 0.959 | S. cerevisiae deletion strains, locus YOR136W, strain idh2, active compounds read low 0.922 | S. cerevisiae deletion strains, locus YOR265W, strain rbl2, active compounds read low 0.932 | S. cerevisiae deletion strains, locus YPL240C, strain hsp82, active compounds read low 0.931 | S. cerevisiae deletion strains, locus YPR167C, strain met16, active compounds read low 0.925
